# Results reported in PubChem BioAssay AID504647 (National Center for Advancing Translational Sciences (NCATS), 2011).
# The list shows a part of the results. Active and inactive are the calls of the source. No rule for the calls is given here.
# Assay: Assay for Inhibitors of Influenza NS1 Protein Function: Influenza virus replication assay in MDCK cells infected with virus A/PR/8/34
# Conditions: MDCK infected influenza A/PR/8/34, virus titer TCID50, at 5 µM; viability: measured here: MDCK cell viability, stronger effect = higher value; virus titer (log TCID50): stronger effect = lower value
# Source text: NIH Chemical Genomics Center [NCGC]
# NIH Molecular Libraries Probe Centers Network [MLPCN]
# Assay Submitter (PI): Daniel Engel
# Influenza is a world-wide public health problem and emerging forms of the virus have the potential to cause a pandemic of equal or greater magnitude to the outbreaks recorded in 1918, 1957 or 1968. Vaccine development is proceeding and there also exist two classes of anti-influenza compounds. However these therapeutic modalities are neither fully effective nor widely enough available to fulfill global needs. In addition their potential usefulness against newly emergent strains is not known. Efforts are needed to develop novel agents against influenza virus, including broad-spectrum agents. Identification of small molecules that inhibit NS1 function either directly or by interfering with specific cellular pathways may be a key to increasing our defense against the virus.
# We have miniaturized and optimized a cell based assay in which NS1 from influenza A is expressed in the budding yeast S. cerevisiae. NS1 is a multi-functional protein that counters the host innate immune response and facilitates viral versus cellular gene expression. Expression of NS1 causes a pronounced slow growth phenotype in yeast due to its intrinsic molecular activities. Small molecules that suppress the slow growth phenotype can be identified by a straightforward growth recovery assay using optical density (OD) as the measurement. The same yeast strain not expressing NS1 was used as positive control in the yeast growth recovery assay. The present experiment attempted to confirm the activity of compounds observed in the primary screen.
# This assay confirms the activity of compounds from the primary screen by measuring their affect on viral replication.
# Protocol details are given in Basu et al. J. Vir. 83(4):1881-1891 2009. […] All media and sera were from Invitrogen. […] Confluent cell monolayers were infected at a multiplicity of infection (MOI) of 0.1 for 48 h in the presence or absence of 5uM compound. Compounds were added at the beginning of infection and were present throughout the infection. After 48 h virus titers were determined by standard TCID50 analysis.
Compound,virus titer (log TCID50),viability
Cc1ccc(Cn2c(C)nc3c(c2=O)c2nc4ccccc4nc2n3Cc2ccco2)cc1,7.5 log10 TCID50 (active),101%
Cc1cc(C)c2cc(CN(Cc3nnnn3Cc3ccc(F)cc3)C3CCCC3)c(=O)[nH]c2c1,8.5 log10 TCID50 (inactive),103%
CCCc1cc(=O)[nH]c(SCC(=O)c2cc(C)n(CCC)c2C)n1,7.5 log10 TCID50 (active),95.4%
O=c1cc(O)nc(SCc2ccccc2Cl)[nH]1,7.66 log10 TCID50 (inactive),104%
O=C1c2cccc(OCC(=O)N3N=C(c4cccs4)CC3c3ccc(F)cc3)c2CCN1Cc1ccccc1 (stereo not given),8.5 log10 TCID50 (inactive),91%
